Assay results from PubChem BioAssay AID778 (Sanford-Burnham Center for Chemical Genomics, 2007).
Among all 96,000 compounds or so, about 20,000 (21%) were called active.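 Rule for the calls: active = CYP2C19 inhibition above a set limit at 5 µM in the primary screen (cut at about 50% in these data); inactive = the rest.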 Only a sample is shown.

Molecular target: Cytochrome P450 2C19 (Homo sapiens) (UniProt P33261)
Experiment: blockers of cytochrome P450 2C19 activity – biochemical, luminescence, ADME assay, primary screen (AID 778);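 note: plate controls were negative control wells for no effect and 2.5 mM tranylcypromine positive control for full effect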
Conditions: CYP2C19 Supersomes, luciferin-H EGE luminescence, 30 min; at 5 µM; active compounds read high

Chain of Cytochrome P450 2C19 (Homo sapiens) (P33261 whole entry, looked up): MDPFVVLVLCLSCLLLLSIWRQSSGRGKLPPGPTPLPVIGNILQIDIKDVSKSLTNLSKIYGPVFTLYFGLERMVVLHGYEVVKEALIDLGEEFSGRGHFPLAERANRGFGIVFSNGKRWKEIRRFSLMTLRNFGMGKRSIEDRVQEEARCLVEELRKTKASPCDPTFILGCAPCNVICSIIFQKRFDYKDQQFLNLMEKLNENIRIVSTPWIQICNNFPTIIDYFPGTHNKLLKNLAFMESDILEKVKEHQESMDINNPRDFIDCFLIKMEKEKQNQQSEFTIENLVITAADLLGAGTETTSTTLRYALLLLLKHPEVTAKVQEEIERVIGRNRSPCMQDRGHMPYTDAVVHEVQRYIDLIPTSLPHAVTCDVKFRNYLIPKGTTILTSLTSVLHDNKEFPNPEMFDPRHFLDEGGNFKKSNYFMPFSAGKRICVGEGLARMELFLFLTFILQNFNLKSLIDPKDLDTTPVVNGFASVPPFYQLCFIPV

SMILES | inhibition
NC(=O)c1nsc(C(=O)N(CC(=O)NCc2ccc(F)cc2)Cc2ccco2)c1N | 21.3% (inactive)
O=C(CCCOc1ccccc1)Nc1cccc(C(=O)O)c1 | 1.2% (inactive)
CC(C)c1ccc(-c2nn[nH]n2)cc1 | 25.4% (inactive)
CC1Cc2ccccc2N1C(=O)CSc1nnc(-c2ccc(S(=O)(=O)N3CCCCC3)cc2)o1 (configuration not stated) | 12.5% (inactive)
COC(=O)C(NC(C)=O)(Nc1nc2c(s1)CCCC2)C(F)(F)F (configuration not stated) | 39.3% (inactive)
CC1CCCN(Cc2nc3c(c(=O)n(C)c(=O)n3C)n2CC(=O)c2ccccc2)C1 (configuration not stated) | 15.6% (inactive)
Cc1nn2c(c1-c1ccccc1)N=C(c1ccco1)CC2c1ccccc1 (configuration not stated) | 66.2% (active)
Cc1ccc(S(=O)(=O)N2CCN(S(=O)(=O)N3CCOCC3)CC2)cc1 | 7.3% (inactive)
N#Cc1ccc(-c2ccc(F)cc2)nc1Sc1ccccc1 | 3.5% (inactive)
c1coc(CNc2ncnc3ccccc23)c1 | -3.8% (inactive)
COCCn1c(C)cc(C(=O)CSc2ncnc3sc4c(c23)CCC4)c1C | 57.5% (active)
Cc1ccc(OCC(=O)Nc2ccc(-c3nc4ncccc4o3)cc2)cc1 | 3.2% (inactive)
CN1CCN(S(=O)(=O)c2ccc3[nH]cc(C(=O)O)c(=O)c3c2)CC1 | 3.6% (inactive)
CSCCC(Nc1nc2ccccc2s1)C(=O)O (configuration not stated) | 12.6% (inactive)
O=C(Nc1ccccc1)OCc1cn(-c2ccc(Cl)cc2)nn1 | -1.4% (inactive)
CN(C)c1ccnc2sc3c(=O)n(Cc4ccccc4)cnc3c12 | 27.4% (inactive)
CCOC(=O)CNC(=O)c1nn(-c2cccc(OC)c2)c(=O)c2ccccc12 | 5.3% (inactive)
COc1ccccc1OCCOc1ccc(/C=N/n2cnnc2)cc1 | 38.5% (inactive)
CCCc1ccc(-c2csc(NC(=O)Cc3cccs3)n2)cc1 | 28% (inactive)
CC1CCc2c(c3ccccc3[nH]c2=O)O1 (configuration not stated) | 25.5% (inactive)
CCOC(=O)C1=C(CC)Nc2ccccc2N=C1NC(=O)c1cccc(S(=O)(=O)N2CCCC2)c1 | 54.2% (active)
CCn1c(COc2ccc(OC)cc2)nnc1SCC(=O)Nc1cc(OC)ccc1OC | 65.9% (active)
Cc1cc(C)c2c3c(sc2n1)C(c1ccccc1)C(C#N)=C(N)O3 (configuration not stated) | -7.9% (inactive)

SMILES | inhibition
O=C(C1=C(O)C(=O)N(Cc2ccccc2)C1c1ccco1)c1ccco1 (configuration not stated) | -22.3% (inactive)
COc1cc(C2C(C(=O)OCCC#N)=C(C)NC3=C2S(=O)(=O)c2ccccc23)cc(OC)c1OC (configuration not stated) | 15.8% (inactive)
CC(C)OCCCNc1nc2c(c(=O)n(Cc3ccccc3F)c(=O)n2C)n1C | 42.7% (inactive)
O=C(Nc1cccc2ccccc12)c1onc2c1CCCC2 | 7.1% (inactive)
CC(=O)Nc1ccc(S(=O)(=O)N2CCN(C3CCCCCCC3)CC2)cc1 | 25.7% (inactive)
O=C(/C=C/c1ccccc1)c1ccoc1 | 35% (inactive)
CC12CN(Cc3ccccc3)CC(C)(CN(Cc3ccccc3)C1)C2=NO | 15.1% (inactive)
O=C(Cn1cc(-c2nnnn2-c2ccc(Cl)cc2)c(=O)c2ccccc21)c1ccccc1 | -16.7% (inactive)
CCN1CCCC1Cn1cnc2c([nH]c3cc(OC)ccc32)c1=O (configuration not stated) | -3.7% (inactive)
COc1ccc(NC(=O)c2c(C)oc3c2CCCC3)cc1 | 24.5% (inactive)
O=C(NCCCn1ccnc1)Nc1ccc(Cl)cc1Cl | 97.4% (active)
COc1ccc(C(=O)N(CCN2CCOCC2)CC(=O)NC2CCCC2)cc1OC | -7.2% (inactive)
COc1ccc(-n2nc(C(=O)NCC(=O)Nc3cccc(C)n3)c3ccccc3c2=O)cc1 | -1.3% (inactive)
CCOC(=O)CNC(=O)CN1C(=O)CCSc2ccccc21 | 44.3% (inactive)
COc1ccc(C(=O)N(Cc2ccc(N(C)C)cc2)C2CCS(=O)(=O)C2)cc1 (configuration not stated) | 8.9% (inactive)
O=C(CCN1C(=O)COc2ccccc21)NCCCN1CCN(c2ccc(F)cc2)CC1 | -10.1% (inactive)
O=S(=O)(N1CCCCC1)N1CCNCC1 | -28.7% (inactive)
CCN(CC(=O)Nc1ccc2c(c1)OCCO2)Cc1cc(=O)oc2cc(C)c(C)cc12 | 88.4% (active)
Cn1c(=O)c(C(=O)Nc2ncccn2)c(O)c2ccccc21 | 7.9% (inactive)
O=C(NCCCN1CCCCC1)c1ccc2c(c1)NC(=O)C(N1CCOCC1)S2 (configuration not stated) | -20.4% (inactive)
O=C(Nc1nccs1)c1cc(S(=O)(=O)N2CCOCC2)c(Cl)cc1Cl | 12.5% (inactive)
Cc1ccc(N(C(=O)CC2NC(=O)NC2=O)C2(C(=O)NC3CCCC3)CCCCC2)cc1 (configuration not stated) | -3.8% (inactive)
O=C(c1ccc(S(=O)(=O)N2CCOCC2)cc1)N1CCN(c2ccccc2)CC1 | -4.7% (inactive)

SMILES | inhibition
CC(C)CCSc1ncnc2c1oc1nc3c(cc12)COC(C)(C)C3 | -1.7% (inactive)
O=C(CN1C(=O)C2C3C=CC(C3)C2C1=O)Nc1nc(-c2ccccn2)cs1 (configuration not stated) | -13.1% (inactive)
Cc1nnc(SCc2cc(=O)[nH]c(N3CCN(Cc4ccccc4)CC3)n2)s1 | 50.4% (active)
Cc1ccc(C(c2sc3nc(C)nn3c2O)N2CCN(c3ccc(F)cc3)CC2)cc1 (configuration not stated) | 42.9% (inactive)
CCCn1nnnc1NC(=O)COc1ccc(Cl)cc1C | 70.2% (active)
ON=C1/C(=N\O)CC2(C/C1=N/O)OCCO2 | -10.5% (inactive)
CN(CC(=O)NC1CCCCC1)S(=O)(=O)c1cccc2cccnc12 | 57.6% (active)
C/C(=N/NC(=O)c1cc(Cl)ccc1O)C12CC3CC(CC(C3)C1)C2 | 0.2% (inactive)
CCOC(=O)c1nnn(-c2nonc2OC)c1-c1ccccc1 | 60.7% (active)
Oc1ccc(-c2csc(Nc3cccnc3)n2)cc1 | 78.4% (active)
O=C(O)C1CCCCC1C(=O)Nc1ccc(Cl)cc1 (configuration not stated) | 29.9% (inactive)
N#CC1=C(SCc2ccc(C#N)cc2)N=C(N)C(c2nc(-c3ccccc3)cs2)C12CCCCC2 (configuration not stated) | 92.9% (active)
O=C(CSc1nnc(-c2cccs2)n1Cc1ccccc1)N1CCc2ccccc2C1 | 31.9% (inactive)
CC(C)(C)NS(=O)(=O)CC12CCC(CC1=O)C2(C)C (configuration not stated) | 17.8% (inactive)
CC(C)(C)c1cc(=O)n2c(nc3ccccc32)[nH]1 | 12.3% (inactive)
COc1ccc(-c2nn3c(-c4ccccc4)nnc3s2)cc1OC | 0.9% (inactive)
CCCn1c(SCC(=O)Nc2cccc(C(=O)OCC)c2)nnc1-c1ccoc1C | 32.5% (inactive)
O=S(=O)(c1ccc(Sc2nnc3ccccn23)nc1)N1CCOCC1 | 13.2% (inactive)
CCc1ccccc1N(CC(=O)N1CCN(c2ccccc2F)CC1)S(C)(=O)=O | -6.6% (inactive)
N#Cc1c(NC(=O)CSc2nc3ccccc3c(=O)n2Cc2ccco2)sc2c1CCCC2 | -5.2% (inactive)
Cn1cc(S(=O)(=O)N2CCC(Cc3ccccc3)CC2)c(=O)n(C)c1=O | 69.7% (active)
